Compound activity: PubChem BioAssay, Sanford-Burnham Center for Chemical Genomics
KKLEB cytotox: reduces viability of KKLEB cystic fibrosis airway cells; KKLEB CF airway cells viability, ATPlite luminescence, overnight; stronger effect = lower value; cells stimulated with P. aeruginosa culture filtrate; activity change (cytotoxicity), % at 5 µM; 360,000 tested, 0.36% active; AID 602141;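 active means corrected activity change at or below -50% at 5 µM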
TWEAK Fn14 block: TWEAK-Fn14 signaling inhibition. TWEAK-stimulated Fn14 reporter cells, luciferase luminescence, 8 h. inhibition, % at 10 µM. 360,000 tested, 2% active. AID 1159606; in the data active means inhibition above about 50%
HIF-2a block: inhibitors of HIF-2a; 786-0 RCC cells HIF-2a reporter, luciferase luminescence, overnight; inhibition, % at 18.8 µM; 360,000 tested, 0.72% active;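 active means inhibition of the luminescence signal of 40% or more relative to plate controls, in a single-dose primary screen at 18.75 µM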
CF NFkB inh: cystic fibrosis NF-kB activation inhibition; KKLEB NF-kB-GFP reporter, PAF-induced, GFP fluorescence overnight; inhibition, % at 5 µM; 360,000 tested, 0.86% active; AID 588850;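 active means at least 50% inhibition at 5 µM, scaled per plate between neutral and stimulator controls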;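 further: PAF is a Pseudomonas aeruginosa culture filtrate used as stimulus; plate controls were PAF-stimulated DMSO wells for no effect and unstimulated DMSO wells for full effect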
Peg3 prom inh: Peg3 promoter activity inhibition; HeLa PEG-Prom luciferase reporter, luminescence, overnight; inhibition, % at 20 µM; 360,000 tested, 1.7% active; AID 588405;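 active means inhibition of at least 50% at 20 µM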
TROY signal inh: TROY signaling inhibition | Q293 LMP1-TROYcd NF-kB luciferase reporter, 4 h | inhibition, % at 10 µM | 360,000 tested, 0.98% active;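 active means compounds whose plate-normalised and pattern-corrected inhibition of the luciferase reporter signal at the single screening dose is 50% or more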
Starred values were filed as active, the others as inactive; · = no result given. Compounds with a hit are over-represented: about 4% of the library has one in this group of screens.

SMILES	KKLEB cytotox	TWEAK Fn14 block	HIF-2a block	CF NFkB inh	Peg3 prom inh	TROY signal inh
CC(=O)Nc1ccc(NC(=O)C(C)OC(=O)CC23CC4CC(CC(Br)(C4)C2)C3)cc1 (centres undefined)	-20.1	-13.0	10.4	-4.3	2.0	4.8
COc1ccc(N/C=C2\C(=O)CCc3c2oc2cc(Cl)c(O)c(Cl)c32)cc1	-35.9	-0.3	3.7	-8.3	21.4	55.1*
CCCCN1CC(COCc2ccccc2)Oc2cccc(OCCN3C(=O)[C@@H]4[C@H](C3=O)C3C=C[C@H]4C3)c2S1(=O)=O (some centres undefined)	-4.9	42.2	-13.6	42.8	59.1*	17.9
O=S(=O)(Nc1ccccc1)c1cccc2nsnc12	-1.4	15.3	-0.8	5.2	4.6	7.2
COc1cc(Cl)c(NC2=CC(=O)C(=O)c3ccccc32)c(OC)c1	-44.0	25.5	37.5	82.8*	16.4	20.4
Cc1nc(NC(=O)c2ccccc2)sc1-c1csc(Nc2ccc(C(=O)O)cc2)n1	-4.2	40.4	-136.0	66.1*	-53.4	-44.2
CCc1nnc(NC(=O)c2ccc(Cl)c(S(=O)(=O)N3CCc4ccccc4C3)c2)s1	-4.5	14.3	9.8	6.7	2.3	55.3*
O=C(Cc1ccc(Cl)cc1)SCc1ccccc1	-11.2	0.6	2.0	15.3	-20.8	-25.1
COc1ccc(C(CCNC(C)c2ccccc2)C(C)C)cc1 (centres undefined)	-5.4	-16.2	3.5	5.6	-8.1	-49.1
Cc1ccc(C(=O)NC(=C(Cl)Cl)S(=O)(=O)c2ccc(Cl)cc2)cc1	-12.2	93.3*	39.6	7.5	58.0*	27.1
Cc1ccc2nc(CSc3nc(C)cc(C)c3C#N)[nH]c2c1	-14.1	37.6	-223.1	-21.8	-285.9	59.3*
NC(c1csc(Nc2cnccn2)n1)C1CCCCC1 (centres undefined)	-4.3	-15.4	-32.9	-3.5	-9.2	3.4
Cc1ccc2nc3sc(C(=O)Nc4c(C)[nH]c(=O)[nH]c4=O)c(N)c3cc2c1	-0.8	53.4*	-33.2	0.8	-82.1	8.0
CC1=NN(c2ccc(C(=O)O)cc2)C(=O)/C1=C/c1ccc(-c2ccccc2F)o1	-1.2	-26.5	-4.8	-5.2	28.1	-0.5
Cc1cccc(N2CCN(C(=O)c3ccc4nc(-c5ccco5)c(-c5ccco5)nc4c3)CC2C)c1 (centres undefined)	14.9	21.9	15.3	6.0	62.9*	-0.4
COCc1nnc(NC(=O)c2ccc(S(=O)(=O)N3CCCc4ccccc43)cc2)o1	-13.3	21.3	23.1	11.9	19.5	14.0
C=CCN(CC=C)c1cnn(-c2nc3ccccc3[nH]2)c(=O)c1Cl	-9.2	38.7	-206.5	9.1	-180.5	1.2
Cc1ccc(C(=O)c2coc3c2C(=O)C(=O)c2ccccc2-3)cc1	12.7	-33.3	-130.8	7.3	-38.2	-2.9
CCOC(=O)c1ccc(NC(C)=O)c([N+](=O)[O-])c1	-12.0	58.9*	12.5	13.5	9.0	68.8*
Cc1ccc2[nH]c(C(=O)N3CCN(C(c4ccccc4)c4ccccc4)CC3)cc2c1	15.3	14.6	3.8	-13.7	28.1	-3.9
Cc1ccc(C(=O)COC(=O)CN2C(=O)C3C4CCC(C4)C3C2=O)cc1C (centres undefined)	-2.2	0.9	-2.8	-2.0	6.0	-17.6
CCC(C)Sc1cc(-c2nc3ccccn3c2NC2CCCCC2)ccc1OC (centres undefined)	-10.2	37.0	-80.7	28.4	94.8*	1.3
O=C(Nc1ccc(N2CCN(C(=O)c3ccc(Cl)cc3)CC2)cc1)c1ccc2c(c1)OCCO2	14.1	91.7*	-12.7	-7.3	22.8	69.5*
COc1cccc(C(=O)Nc2cccc(-c3nnc(-c4ccco4)o3)c2)c1	-4.6	41.6	-67.6	-37.1	94.1*	-2.5
CSc1nc(-c2ccc(C)cc2)nc(C(Cl)Cl)n1	-19.3	5.8	2.0	6.3	101.8*	1.3
SMILES	KKLEB cytotox	TWEAK Fn14 block	HIF-2a block	CF NFkB inh	Peg3 prom inh	TROY signal inh
COCCn1c(SCC(=O)Nc2ccc(F)cc2)nc2c(oc3ccccc32)c1=O	-54.2*	-6.1	10.3	41.9	6.2	2.5
Cc1cccc(Sc2ccc([N+](=O)[O-])cc2[N+](=O)[O-])n1	7.8	18.8	32.9	-6.2	25.4	-4.6
CC1(C(=O)Nc2ccc3c(c2)OCCO3)CCN1C(=O)c1ccccc1CCc1ccccc1 (centres undefined)	-2.2	68.5*	29.4	-19.1	18.9	35.1
CC[C@@H](C(=O)[C@@H](C)[C@@H](O)[C@H](C)CCc1ccc(C)c(O)c1C(=O)O)[C@H]1O[C@](CC)([C@H]2CC[C@](O)(CC)[C@H](C)O2)C[C@@H]1C	-50.9*	85.8*	-47.9	76.3*	94.0*	76.4*
NS(=O)(=O)c1cccc(NC(=O)c2cc(=O)c3ccccc3o2)c1	3.6	2.9	-32.2	-2.0	-34.7	-7.1
O=C1C=C(Nc2ccc(F)cc2)c2ccccc2C1=O	-18.9	46.7	-32.0	82.5*	11.8	32.2
O=C(NCCc1cccs1)c1ccc(Cl)c(Cl)c1	13.8	-1.3	-299.3	-20.4	-340.5	-64.9
O=C(Cc1ccccc1)NCC1CCCO1 (centres undefined)	-5.6	5.1	7.7	9.8	2.0	-22.0
CN(C)S(=O)(=O)Oc1ccc(C(=O)Nc2cccc(Cl)c2)cc1	6.6	-50.8	-202.9	8.8	-257.7	-38.2
CCC(C)NC(=O)Nc1ccc(Br)cc1 (centres undefined)	8.3	-7.4	-144.7	1.6	-116.5	-27.3
O=C(O)c1cc(-c2ccc3c(c2)OCO3)nc2ccc(Cl)cc12	5.8	-17.3	-62.0	19.9	-59.3	-54.3
COc1c(Br)cc([N+](=O)[O-])c(OC)c1C(=O)NC(=O)Nc1c(Cl)cccc1Cl	16.5	-0.1	12.2	8.0	13.4	0.2
CC(C)(C)c1nnc(NC(=O)c2ccc3c(c2)OCO3)s1	1.7	-7.6	-246.6	-15.1	-379.7	-25.5
O=C(Nc1ccccn1)c1ccc(Cl)c(S(=O)(=O)N2CCc3ccccc32)c1	-0.8	56.3*	-64.2	-6.0	-27.5	32.8
N#Cc1cc(C(=O)c2cc(Br)ccc2O)cn(C2CCCCC2)c1=O	-6.9	5.1	2.7	32.6	51.5*	35.2
CC1=NN(c2nc(-c3ccc(C)cc3)cs2)C(=O)C1N=Nc1cccc(O)c1 (centres undefined)	9.2	50.0*	-21.2	41.4	27.3	29.8
COc1ccccc1C(=O)NNC(=O)C12CC3CC(CC(C3)C1)C2	4.5	-12.4	22.6	-2.1	28.1	-4.1
Cc1ccc2nc(-c3cccnc3)cc(C(=O)N3CCN(c4ccc([N+](=O)[O-])cc4)CC3)c2c1	-21.0	21.1	19.1	2.8	99.5*	-16.8
CCOC(=O)C1=C(C)NC(=O)NC1c1ccc(OCC(N)=O)cc1 (centres undefined)	-21.1	79.3*	11.7	-2.3	2.2	·
CCCn1c(SCC(=O)Nc2cc(Cl)ccc2OC)nc(O)cc1=O	7.8	12.4	10.5	6.0	8.5	9.6
COc1ccc(/C=N\NC(=O)c2ccc(Cn3cc(Br)c([N+](=O)[O-])n3)o2)c(OC)c1C	-24.4	63.0*	16.0	-10.4	2.6	5.3
COc1cc(OC)c2c(-c3ccccc3)cc(=O)oc2c1C(CCN1CCCC(C)C1)c1ccc2c(c1)OCO2 (centres undefined)	-3.8	-29.9	13.5	7.5	35.3	7.3
